Laboratory results reported in PubChem BioAssay.
Active and inactive are the calls of the source. Unless noted, no rule for the calls is given here.

Assays:
[1] = test system: XIP peptide (Xip251-270) binding; assay: XIP fragment 251-270 binding compounds – biochemical, small-molecule microarray, fluorescence 635/667 nm, 0.1 µg/mL protein, primary screen (AID 1182); settings: fluorescent protein binding, 635 nm, higher = more signal, called active from +8 up or from −8 down
XIP peptide (Xip251-270) = assay: compounds binding XIP fragment 251-270 – biochemical, small-molecule microarray, fluorescence 635/667 nm, 0.5 µg/mL protein, primary screen (AID 1183); settings: fluorescence 635 nm, higher = more signal
[2] = blood-stage malaria parasite viability loss – strain 3D7, DAPI fluorescence, 100 nL, primary screen (AID 1184);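 also: parasites grown inside human red blood cells in medium with human serum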; settings: P. falciparum 3D7 growth, 3 d, higher = more signal
[3] = target: Homeobox protein Hox-A13 (Mus musculus) (UniProt Q62424); assay: disruptors of Hoxa13 oligonucleotide interaction – biochemical, fluorescence polarization, labeled oligonucleotide, primary screen (AID 1185); settings: Hoxa13:DNA binding, 15 min, higher = more signal, called active from +8 up or from −8 down
Homeobox protein Hox-A13 (Mus musculus), sequence (Q62424 whole entry, looked up): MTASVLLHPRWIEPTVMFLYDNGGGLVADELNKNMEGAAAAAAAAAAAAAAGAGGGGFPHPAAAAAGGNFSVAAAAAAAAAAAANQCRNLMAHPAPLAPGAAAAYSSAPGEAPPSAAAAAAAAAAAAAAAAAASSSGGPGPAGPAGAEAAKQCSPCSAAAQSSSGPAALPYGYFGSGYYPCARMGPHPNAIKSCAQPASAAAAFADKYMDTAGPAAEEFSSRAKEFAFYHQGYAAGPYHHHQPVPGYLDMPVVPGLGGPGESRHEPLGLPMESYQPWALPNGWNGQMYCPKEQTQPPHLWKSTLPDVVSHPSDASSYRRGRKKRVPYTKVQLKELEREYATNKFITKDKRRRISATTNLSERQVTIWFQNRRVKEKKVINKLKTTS

[4] = blockers of DNA damage checkpoint Chk1 activation – imaging, HeLa, hydroxyurea, phospho-Chk1 antibody, percent positive cells, primary screen (AID 1186); settings: hydroxyurea-induced phospho-Chk1 immunofluorescence imaging, higher = more signal
[5] = blockers of DNA damage checkpoint Chk1 activation – imaging, HeLa, hydroxyurea, phospho-Chk1 nuclear intensity, primary screen (AID 1187); settings: hydroxyurea-induced phospho-Chk1 immunofluorescence imaging, higher = more signal

SMILES | composite z-score [1] | composite z-score (XIP peptide (Xip251-270)) | z-score [2] | z-score [3] | z-score [4] | z-score [5]
CC1(C)C2C=C(C(O)C3C=CC4C(=O)NC(=O)C4N3Nc3ccc(Cl)cc3Cl)C[C@@H]1C2 (stereo not given in full) | 1.15 (inactive) | 0.231 | 0.665 | -4.45 (inactive) | 0.955 (inactive) | 0.327 (inactive)
O=C(c1ccccc1)N1Cc2ccccc2C[C@@]2(COC(c3ccc(OCCCO)cc3)=N2)C1=O | 1.45 (inactive) | 0.751 | -2.26 | -4.77 (inactive) | -0.221 (inactive) | 0.159 (inactive)
CNS(=O)(=O)c1ccc(C)cc1 | 0.493 (inactive) | -0.259 | 0.749 | -0.38 (inactive) | -0.41 (inactive) | -0.155 (inactive)
COCCCNC(=O)[C@@H]1c2ccccc2C(=O)N(Cc2ccccc2Cl)[C@H]1c1ccc(CO)cc1 | 0.432 (inactive) | 0.0699 | 0.652 | -2.2 (inactive) | -0.57 (inactive) | -0.352 (inactive)
CCC[C@@H]1C[C@@]1(CCC)[C@@H](NC(=O)c1ccccc1)c1cccc(Cl)c1 | 0.11 (inactive) | -0.211 | -0.348 | 2.13 (inactive) | -0.769 (inactive) | -0.608 (inactive)
C=CCOC(=O)[C@H]1[C@@H]2C(=O)O[C@@H](c3ccccc3)[C@@H](c3ccccc3)N2[C@@H](c2ccc(OCCOC(=O)[C@H]3C[C@H]4C(=O)N[C@@H](CCCCNC(C)=O)C(=O)N4[C@H]3c3cccc(OCCO)c3)cc2)[C@]12C(=O)Nc1ccccc12 | 0.899 (inactive) | 0.528 | -1.69 | -1.77 (inactive) | -0.843 (inactive) | -0.373 (inactive)
CC(C)C(O)C1C=CC2C(=O)NC(=O)C2N1Nc1ccc(Cl)cc1Cl (stereo not given) | 0.471 (inactive) | -0.615 | 0.0359 | -3.95 (inactive) | 0.998 (inactive) | 0.237 (inactive)
COCCOC(=O)N1C(=O)[C@@]2(c3ccccc31)[C@H](C(=O)N1CCc3cc(OC)c(OC)cc3C1)[C@H]1C(=O)O[C@H](c3ccccc3)[C@H](c3ccccc3)N1[C@@H]2c1ccc(OCCO)cc1 | 2.52 (inactive) | 0.8 | -2.33 | 1.9 (inactive) | 0.111 (inactive) | 0.55 (inactive)
C=CC1(C(=O)OC)CC=C(C(=O)OC)CC1 (stereo not given) | 0.552 (inactive) | 0.992 | 0.928 | -1.09 (inactive) | -1.36 (inactive) | -1.26 (inactive)
COC(=O)[C@@]1(Cc2ccc(OC)cc2)[C@H]2c3cc(C(=O)N(C)C)n(CCc4ccccn4)c3C[C@H]2CN1C(=O)c1ccccc1 | -0.312 (inactive) | -0.7 | -1.52 | -2.39 (inactive) | 0.808 (inactive) | 0.0643 (inactive)
NC(=O)NCC#Cc1ccc2c(c1)[C@]1(C(=O)N2)[C@H](c2ccc(O)cc2)N2[C@H](c3ccccc3)[C@H](c3ccccc3)OC(=O)[C@H]2[C@@H]1C(=O)O | -0.211 (inactive) | 0.157 | 0.431 | -5.27 (inactive) | 0.123 (inactive) | 0.094 (inactive)
CC(C)c1ccc(NN2C(C(O)c3ccc(B(O)O)cc3)C=CC3C(=O)N(c4ccccc4)C(=O)C32)cc1 (stereo not given) | 1.04 (inactive) | 0.665 | 0.101 | -4.18 (inactive) | -0.337 (inactive) | -0.659 (inactive)
COC(=O)[C@@]1(CCS(=O)(=O)c2ccccc2)N=C(c2ccc(OCCCO)cc2)O[C@H]1c1ccccc1CN=[N+]=[N-] | 1.24 (inactive) | 0.769 | -2.07 | -0.977 (inactive) | -0.395 (inactive) | -0.74 (inactive)
O=C1OCCC/C=C\[C@H]2OC34C=CCN(Cc5ccccc5)C(=O)[C@H]3N(CCCO)C(=O)[C@@H]4C12 (stereo not given in full) | 0.0652 (inactive) | -0.616 | -0.125 | -4.98 (inactive) | -0.58 (inactive) | -0.324 (inactive)
C=CCN1C(=O)[C@]2(O[C@H](CCn3cc([C@H](O)c4ccccc4)nn3)[C@@H]([Si](C)(C)c3ccc(OC)cc3)[C@@H]2C)c2cc(N3CCC3=O)ccc21 | 0.393 (inactive) | 0.128 | -2.89 | -5.76 (inactive) | -0.318 (inactive) | -0.171 (inactive)
CC(C)C(=C=CC[C@@H](O)c1ccc(OCCO)cc1)C[C@@H](O)COCc1ccccc1 | 0.372 (inactive) | 0.195 | -2.45 | -3.75 (inactive) | -1.27 (inactive) | -0.437 (inactive)
O=C1C2C=CC(C(O)c3cc(C(F)(F)F)cc(C(F)(F)F)c3)N(n3cnnc3)C2C(=O)N1Cc1ccccc1 (stereo not given) | -0.0242 (inactive) | 0.662 | -1.06 | -2.95 (inactive) | 0.506 (inactive) | 0.135 (inactive)
NC(=O)[C@@H]1[C@H]2C(=O)O[C@H](c3ccccc3)[C@H](c3ccccc3)N2[C@H](c2ccc(O)cc2)[C@@]12C(=O)Nc1ccccc12 | 0.138 (inactive) | 0.507 | -1.28 | -5.09 (inactive) | -0.0838 (inactive) | -0.0447 (inactive)

SMILES | composite z-score [1] | composite z-score (XIP peptide (Xip251-270)) | z-score [2] | z-score [3] | z-score [4] | z-score [5]
COCCCNC(=O)[C@]1(CCC(=O)OC(C)(C)C)N=C(c2ccc(OCCCO)cc2)O[C@@H]1c1ccccc1CN=[N+]=[N-] | -0.0552 (inactive) | 0.848 | -2.08 | -6.66 (inactive) | -0.113 (inactive) | -0.534 (inactive)
Cc1nc2cc(Br)ccc2c(=O)o1 | 0.312 (inactive) | 0.139 | -0.973 | 0.0804 (inactive) | -0.131 (inactive) | 0.134 (inactive)
CC(C)C(=C=CC[C@@H](O)c1ccc(OCCO)cc1)C[C@@H](O)c1ccccn1 | 1.5 (inactive) | 0.198 | -0.278 | -5.14 (inactive) | -0.329 (inactive) | -0.22 (inactive)
O=C1C2C=CC(C(O)CCc3ccccc3)N(Nc3ccccc3F)C2C(=O)N1c1ccccc1 (stereo not given) | 0.605 (inactive) | 0.524 | -0.0934 | -2.76 (inactive) | 0.652 (inactive) | 0.699 (inactive)
C=C(CCCC)C(=O)CC[C@@H](OC(=O)c1ccccc1-c1ccccc1C(=O)O)c1ccc(OCCO)cc1 | 0.175 (inactive) | 0.602 | -2.46 | -5.5 (inactive) | 0.431 (inactive) | 0.362 (inactive)
CC(C)C(=C=CC[C@H](O)c1ccc(OCCO)cc1)CCO | 0.427 (inactive) | -0.107 | -2.19 | -3.96 (inactive) | 0.805 (inactive) | 0.505 (inactive)
Cc1ccc(S[C@]2(C(=O)NCCCN(C)C)CC(=O)N(Cc3ccccc3C(F)(F)F)[C@@H]2c2ccc(CO)cc2)cc1 | 0.0209 (inactive) | -0.328 | -1.02 | -1.25 (inactive) | -0.0292 (inactive) | 0.135 (inactive)
CN1C(=O)C2C=CC(C(O)C3CC=CCC3)N(N(c3ccccc3)c3ccccc3)C2C1=O (stereo not given) | 0.241 (inactive) | -0.283 | -0.201 | -1.18 (inactive) | 0.451 (inactive) | 0.0168 (inactive)
Cc1ccc(S[C@]2(C(=O)NCCCN(C)C)CC(=O)N(Cc3cc(C(F)(F)F)cc(C(F)(F)F)c3)[C@@H]2c2ccc(CO)cc2I)cc1 | -0.773 (inactive) | -0.878 | 0.227 | -3.31 (inactive) | 0.522 (inactive) | 0.201 (inactive)
Cc1ccc(S[C@]2(C(=O)NC3CC3)CC(=O)N(Cc3ccccc3)[C@@H]2c2ccc(CO)cc2I)cc1 | 0.135 (inactive) | 0.387 | -0.0873 | -2.79 (inactive) | 0.327 (inactive) | 0.794 (inactive)
C[N+](C)(C)CCCCNC(=O)[C@@H]1C[C@@H]2C(=O)N[C@@H](Cc3ccccc3)C(=O)N2[C@@H]1c1cccc(OCCO)c1 | 1.09 (inactive) | 0.645 | -0.421 | -2.57 (inactive) | 0.367 (inactive) | 0.276 (inactive)
COC(=O)[C@@]1(CCC(=O)OC(C)(C)C)N=C(c2ccc(OCCCO)cc2)O[C@H]1c1ccccc1N=[N+]=[N-] | 1.35 (inactive) | 0.664 | -2.33 | -2.14 (inactive) | 0.114 (inactive) | -0.229 (inactive)
CC(C)NC(=O)[C@@]1(c2ccc([N+](=O)[O-])cc2)CC(=O)N(C2CCCCC2)[C@@H]1c1ccc(CO)cc1I | 0.46 (inactive) | 0.697 | -1.63 | -4.64 (inactive) | 0.1 (inactive) | 0.635 (inactive)
O=C(CS)NCCCCCCNC(=O)[C@@H]1C[C@@H]2C(=O)NCC(=O)N2[C@@H]1c1cccc(OCCO)c1 | 0.67 (inactive) | 0.579 | 0.132 | -2.98 (inactive) | 0.376 (inactive) | 0.376 (inactive)
CC(C)OC(=O)C=C1C[C@@H](c2ccccn2)O[C@@H](c2ccccn2)O1 | 1.4 (inactive) | -0.0957 | -0.929 | -5.67 (inactive) | 0.367 (inactive) | 0.129 (inactive)
CCCc1cc2c(n1Cc1cc(F)cc(F)c1)C(C)C1CN(C(=O)c3ccccc3)C(C)(C(=O)OC)C21 (stereo not given) | 0.264 (inactive) | -0.0681 | -1.32 | -2.41 (inactive) | 0.789 (inactive) | 0.0213 (inactive)
O=C1C[C@@](C(=O)NC2CC2)(c2ccc([N+](=O)[O-])cc2)[C@@H](c2ccc(CO)cc2I)N1C1CCCCC1 | 0.0057 (inactive) | 0.693 | -1.28 | -4.72 (inactive) | -0.254 (inactive) | -0.233 (inactive)
